In the supplement of paper PMC10849652:
Of roughly 7,900 targets only a part is listed; those with a hit were picked by preference. About 0.6% of all pairs of compound and target were hits.

Legend:
Test in all cases: log2 fold change, soluble protein after heating vs DMSO (PISA); higher = thermal stabilisation; K562 cells, 10 uM, 30 min; active = over 0.2 and 3.5 SD of the protein, either way, in both replicates (recomputed)
[1] = compound: CS(=O)(=O)c1ccc(-c2cnc(N)c(C(=O)Nc3ccccc3)n2)cc1
Procedure, shortened: (§1)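 K562 cells at 2×10^6 cells/mL were treated for 30 min with 10 μM compound, and aliquots were heated for 3 min over 48°C-58°C before pooling. Extraction used PBS with 0.5% NP-40 at 4°C, and soluble protein was the supernatant after 21,000xg for 90 min, measured by TMTpro 16plex LC-MS/MS with channel sums equalised. Thermal stability values, relative to control samples and from duplicates, are log2 fold changes.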

crizotinib = compound: C[C@@H](Oc1cc(-c2cnn(C3CCNCC3)c2)cnc1N)c1c(Cl)ccc(F)c1Cl [crizotinib]
Procedure, shortened: as §1

[2] = compound: C[C@H](C1=CC=C(C=C1)C(=O)NC2=C3C=CNC3=NC=C2)N
Procedure, shortened: as §1

duvelisib = compound: C[C@H](Nc1ncnc2nc[nH]c12)c1cc2cccc(Cl)c2c(=O)n1-c1ccccc1 [duvelisib]
Procedure, shortened: as §1

gandotinib = compound: Cc1cc(Nc2cc(CN3CCOCC3)c3nc(C)c(Cc4ccc(Cl)cc4F)n3n2)n[nH]1 [gandotinib]
Procedure, shortened: as §1

tozasertib = compound: Cc1cc(Nc2cc(N3CCN(C)CC3)nc(Sc3ccc(NC(=O)C4CC4)cc3)n2)n[nH]1 [tozasertib]
Procedure, shortened: as §1

[3] = compound: Cc1cc(SCc2sc(-c3ccc(C(F)(F)F)cc3)nc2C)ccc1OCC(=O)O
Procedure, shortened: as §1

doramapimod = compound: Cc1ccc(-n2nc(C(C)(C)C)cc2NC(=O)Nc2ccc(OCCN3CCOCC3)c3ccccc23)cc1 [doramapimod]
Procedure, shortened: as §1

ispinesib = compound: Cc1ccc(C(=O)N(CCCN)[C@@H](c2nc3cc(Cl)ccc3c(=O)n2Cc2ccccc2)C(C)C)cc1 [ispinesib]
Procedure, shortened: as §1

bafetinib = compound: Cc1ccc(NC(=O)c2ccc(CN3CC[C@H](N(C)C)C3)c(C(F)(F)F)c2)cc1Nc1nccc(-c2cncnc2)n1 [bafetinib]
Procedure, shortened: as §1

[4] = compound: Cc1cccc(CC(=O)N2CCc3c2ccc(-c2cn(C)c4ncnc(N)c24)c3F)n1
Procedure, shortened: as §1

nilotinib = compound: Cc1cn(-c2cc(NC(=O)c3ccc(C)c(Nc4nccc(-c5cccnc5)n4)c3)cc(C(F)(F)F)c2)cn1 [nilotinib]
Procedure, shortened: as §1

[5] = compound: Cc1nc(Nc2n[nH]c3c2CN(C(=O)N[C@H](CN(C)C)c2ccccc2)C3(C)C)c2sccc2n1
Procedure, shortened: as §1

dasatinib = compound: Cc1nc(Nc2ncc(C(=O)Nc3c(C)cccc3Cl)s2)cc(N2CCN(CCO)CC2)n1 [dasatinib]
Procedure, shortened: as §1

[6] = compound: Cc1ncc(-c2ccnc(Nc3ccc(S(C)(=O)=O)cc3)n2)n1C(C)C
Procedure, shortened: as §1

[7] = compound: Cn1cc(-c2ccc3c(c2)CCN3C(=O)Cc2cccc(C(F)(F)F)c2)c2c(N)ncnc21
Procedure, shortened: as §1

[8] = compound: Cn1cc(-c2ccc3nnc(C(F)(F)c4ccc5ncccc5c4)n3n2)cn1
Procedure, shortened: as §1

tipifarnib = compound: Cn1cncc1[C@@](N)(c1ccc(Cl)cc1)c1ccc2c(c1)c(-c1cccc(Cl)c1)cc(=O)n2C [tipifarnib]
Procedure, shortened: as §1

mubritinib = compound: FC(F)(F)c1ccc(/C=C/c2nc(COc3ccc(CCCCn4ccnn4)cc3)co2)cc1 [mubritinib]
Procedure, shortened: as §1

[9] = compound: C[C@@H]1COCCN1C2=NC(=NC(=C2)C3(CC3)S(=O)(=O)C)C4=C5C=CNC5=CC=C4
Procedure, shortened: as §1

Measured: log2 fold change

ANK2 (UniProt Q01484)
Chain of UniProt Q01484 (Q01484 whole entry, looked up): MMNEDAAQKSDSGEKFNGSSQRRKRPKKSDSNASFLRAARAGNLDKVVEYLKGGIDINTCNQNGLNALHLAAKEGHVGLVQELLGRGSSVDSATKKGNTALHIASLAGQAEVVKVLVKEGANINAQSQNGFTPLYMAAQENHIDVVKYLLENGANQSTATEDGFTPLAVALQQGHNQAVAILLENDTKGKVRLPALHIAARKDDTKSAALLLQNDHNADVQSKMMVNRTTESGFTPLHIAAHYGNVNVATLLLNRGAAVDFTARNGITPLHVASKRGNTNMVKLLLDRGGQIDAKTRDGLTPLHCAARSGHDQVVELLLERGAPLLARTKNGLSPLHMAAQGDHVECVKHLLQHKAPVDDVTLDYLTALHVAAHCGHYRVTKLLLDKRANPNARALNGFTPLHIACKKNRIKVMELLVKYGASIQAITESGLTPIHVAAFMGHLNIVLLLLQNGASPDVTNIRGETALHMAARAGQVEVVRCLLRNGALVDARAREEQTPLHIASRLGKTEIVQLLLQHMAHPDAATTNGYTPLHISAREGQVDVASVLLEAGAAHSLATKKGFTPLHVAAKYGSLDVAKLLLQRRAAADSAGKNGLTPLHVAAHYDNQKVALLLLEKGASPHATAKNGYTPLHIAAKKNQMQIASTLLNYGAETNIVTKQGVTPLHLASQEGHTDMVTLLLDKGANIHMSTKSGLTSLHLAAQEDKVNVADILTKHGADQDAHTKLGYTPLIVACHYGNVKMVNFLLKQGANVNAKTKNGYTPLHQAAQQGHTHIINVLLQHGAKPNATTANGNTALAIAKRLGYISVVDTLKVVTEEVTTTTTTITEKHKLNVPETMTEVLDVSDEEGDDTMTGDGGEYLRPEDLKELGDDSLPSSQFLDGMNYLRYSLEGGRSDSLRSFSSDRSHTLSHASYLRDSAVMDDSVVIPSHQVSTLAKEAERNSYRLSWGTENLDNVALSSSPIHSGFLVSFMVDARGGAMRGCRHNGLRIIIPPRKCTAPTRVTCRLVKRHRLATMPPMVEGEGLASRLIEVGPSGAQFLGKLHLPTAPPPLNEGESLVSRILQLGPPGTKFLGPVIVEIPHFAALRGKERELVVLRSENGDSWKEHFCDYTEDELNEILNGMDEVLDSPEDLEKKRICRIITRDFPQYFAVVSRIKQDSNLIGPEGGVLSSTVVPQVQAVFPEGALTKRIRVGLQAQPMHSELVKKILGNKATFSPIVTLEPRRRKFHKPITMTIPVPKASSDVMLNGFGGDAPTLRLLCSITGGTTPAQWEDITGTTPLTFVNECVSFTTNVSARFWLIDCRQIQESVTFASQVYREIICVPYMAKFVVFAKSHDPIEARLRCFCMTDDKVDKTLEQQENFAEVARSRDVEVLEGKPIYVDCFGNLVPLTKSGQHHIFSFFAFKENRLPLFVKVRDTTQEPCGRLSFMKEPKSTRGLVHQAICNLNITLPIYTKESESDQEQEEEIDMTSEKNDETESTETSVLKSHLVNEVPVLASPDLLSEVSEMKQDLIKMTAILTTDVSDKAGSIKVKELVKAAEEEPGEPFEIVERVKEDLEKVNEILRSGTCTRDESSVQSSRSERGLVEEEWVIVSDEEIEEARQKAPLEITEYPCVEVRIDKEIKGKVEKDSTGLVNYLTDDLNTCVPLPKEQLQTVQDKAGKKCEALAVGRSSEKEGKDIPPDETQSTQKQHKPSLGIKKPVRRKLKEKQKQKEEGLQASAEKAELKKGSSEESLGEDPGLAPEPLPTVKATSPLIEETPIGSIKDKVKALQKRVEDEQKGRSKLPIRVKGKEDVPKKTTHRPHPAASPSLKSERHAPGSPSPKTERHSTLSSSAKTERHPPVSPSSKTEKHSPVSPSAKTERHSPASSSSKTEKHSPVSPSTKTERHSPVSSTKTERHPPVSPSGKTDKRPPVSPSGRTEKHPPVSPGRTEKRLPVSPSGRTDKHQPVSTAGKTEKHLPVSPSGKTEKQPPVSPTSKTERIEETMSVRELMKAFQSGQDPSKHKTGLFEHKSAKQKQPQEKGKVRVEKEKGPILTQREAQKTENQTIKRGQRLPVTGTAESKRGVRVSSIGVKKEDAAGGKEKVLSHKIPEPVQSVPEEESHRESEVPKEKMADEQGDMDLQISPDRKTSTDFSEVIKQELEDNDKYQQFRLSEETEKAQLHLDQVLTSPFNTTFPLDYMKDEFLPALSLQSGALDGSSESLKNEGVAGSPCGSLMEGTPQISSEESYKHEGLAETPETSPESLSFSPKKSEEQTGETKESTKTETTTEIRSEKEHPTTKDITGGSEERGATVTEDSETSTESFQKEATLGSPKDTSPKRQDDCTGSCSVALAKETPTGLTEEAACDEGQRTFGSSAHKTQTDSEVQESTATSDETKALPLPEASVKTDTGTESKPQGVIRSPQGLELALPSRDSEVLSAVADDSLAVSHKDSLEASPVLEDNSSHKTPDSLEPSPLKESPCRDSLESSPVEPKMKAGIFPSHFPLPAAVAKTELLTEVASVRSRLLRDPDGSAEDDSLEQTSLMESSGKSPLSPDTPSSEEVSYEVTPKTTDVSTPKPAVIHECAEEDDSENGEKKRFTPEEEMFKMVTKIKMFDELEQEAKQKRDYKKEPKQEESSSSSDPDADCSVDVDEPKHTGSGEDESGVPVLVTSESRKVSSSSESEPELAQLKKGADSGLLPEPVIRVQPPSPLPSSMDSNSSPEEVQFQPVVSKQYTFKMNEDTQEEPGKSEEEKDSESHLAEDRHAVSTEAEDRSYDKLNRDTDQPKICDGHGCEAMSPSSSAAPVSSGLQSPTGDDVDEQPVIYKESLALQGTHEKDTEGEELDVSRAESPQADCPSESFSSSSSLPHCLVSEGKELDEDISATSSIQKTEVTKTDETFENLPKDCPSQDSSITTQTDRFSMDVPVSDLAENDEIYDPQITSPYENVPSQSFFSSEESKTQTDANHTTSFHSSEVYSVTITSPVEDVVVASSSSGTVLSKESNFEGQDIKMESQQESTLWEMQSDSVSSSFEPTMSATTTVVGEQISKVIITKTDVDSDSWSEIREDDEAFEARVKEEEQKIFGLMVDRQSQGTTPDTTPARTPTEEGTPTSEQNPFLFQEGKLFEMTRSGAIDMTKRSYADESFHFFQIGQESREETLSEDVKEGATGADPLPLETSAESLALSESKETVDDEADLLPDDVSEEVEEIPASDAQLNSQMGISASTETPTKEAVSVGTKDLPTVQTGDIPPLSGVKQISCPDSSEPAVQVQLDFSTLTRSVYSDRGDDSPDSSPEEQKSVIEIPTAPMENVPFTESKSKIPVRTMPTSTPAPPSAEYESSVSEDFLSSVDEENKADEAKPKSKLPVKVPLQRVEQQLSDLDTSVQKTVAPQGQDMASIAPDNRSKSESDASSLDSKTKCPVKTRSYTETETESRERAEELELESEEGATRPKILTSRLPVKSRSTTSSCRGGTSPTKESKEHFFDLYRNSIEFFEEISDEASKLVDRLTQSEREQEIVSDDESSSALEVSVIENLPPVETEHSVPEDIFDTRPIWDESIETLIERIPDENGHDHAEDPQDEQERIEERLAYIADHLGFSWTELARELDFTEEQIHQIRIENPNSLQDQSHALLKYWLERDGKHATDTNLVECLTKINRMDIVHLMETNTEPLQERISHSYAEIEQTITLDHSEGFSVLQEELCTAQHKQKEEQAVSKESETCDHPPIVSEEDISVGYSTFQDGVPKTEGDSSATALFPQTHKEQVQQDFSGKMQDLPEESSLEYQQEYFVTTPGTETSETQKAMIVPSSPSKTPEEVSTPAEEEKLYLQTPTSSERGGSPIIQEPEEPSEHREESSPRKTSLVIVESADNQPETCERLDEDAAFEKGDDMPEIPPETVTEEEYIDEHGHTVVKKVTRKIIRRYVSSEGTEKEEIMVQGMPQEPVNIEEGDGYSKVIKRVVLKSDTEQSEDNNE
inactive: [1] 0.066 | crizotinib 0.062 | [2] -0.005 | duvelisib 0.21 | gandotinib -0.092 | tozasertib 0.011 | [3] 0.089 | doramapimod 0.055 | ispinesib -0.188 | bafetinib -0.281 | [4] -0.034 | nilotinib -0.265 | [5] 0.041 | dasatinib -0.277 | [6] -0.042 | [7] 0.012 | [8] 0.01 | tipifarnib 0.034 | mubritinib -0.141

ACOX3 (UniProt O15254)
inactive: [1] -0.006 | crizotinib -0.091 | [9] 0.016 | [2] 0.065 | tozasertib -0.018 | doramapimod 0.14 | bafetinib 0.053 | nilotinib 0.159 | [5] -0.028 | [6] 0.107 | [7] -0.009 | tipifarnib 0.272 | mubritinib -0.241

ADD3 isoform 2 (UniProt Q9UEY8)
inactive: [1] -0.032 | crizotinib 0.028 | [9] 0.101 | [2] -0.248 | duvelisib 0.049 | gandotinib -0.211 | tozasertib 0.047 | [3] 0.089 | doramapimod -0.074 | ispinesib 0.036 | [4] 0.05 | dasatinib -0.116 | [7] 0.152 | [8] -0.026 | tipifarnib -0.067 | mubritinib -0.007

APOH (UniProt P02749)
inactive: [1] -0.22 | crizotinib -0.179 | [2] -0.071 | duvelisib -0.017 | gandotinib -0.747 | tozasertib -0.125 | [3] 0.458 | doramapimod -0.108 | ispinesib -0.595 | [4] 0.083 | nilotinib 0 | [5] 0.031 | dasatinib -0.281 | [6] 0.392 | [7] 0.145 | [8] -0.167 | tipifarnib 0.085 | mubritinib -0.346
active: bafetinib -1.07

ARFIP1 isoform 2 (UniProt P53367)
inactive: [1] -0.03 | crizotinib -0.266 | [9] 0.047 | duvelisib 0.11 | gandotinib -0.112 | [3] 0.081 | doramapimod 0.087 | bafetinib -0.281 | [4] -0.195 | nilotinib -0.147 | [5] -0.049 | dasatinib -0.316 | [6] -0.013 | tipifarnib -0.024 | mubritinib -0.004

AFDN isoform 1 (UniProt P55196)
inactive: [1] 0.004 | crizotinib 0.088 | [9] 0.371 | [2] 0.111 | duvelisib 0.054 | gandotinib 0.183 | [3] 0.068 | doramapimod 0.116 | ispinesib 0.11 | bafetinib -0.053 | [4] -0.077 | dasatinib -0.152 | [7] -0.027 | [8] 0.07 | mubritinib 0.031

APLP2 (UniProt Q06481)
inactive: [1] 0 | crizotinib 0.032 | [9] -0.012 | [2] -0.035 | duvelisib 0.088 | gandotinib 0.117 | tozasertib 0.103 | [3] -0.049 | doramapimod 0.049 | ispinesib 0.16 | bafetinib 0.054 | [4] -0.063 | nilotinib 0.156 | [5] -0.144 | dasatinib 0.118 | [6] 0.052 | [7] -0.007 | [8] -0.164 | tipifarnib -0.01 | mubritinib -0.011

BRD8 isoform 2 (UniProt Q9H0E9)
Chain of UniProt Q9H0E9 (Q9H0E9 whole entry, looked up): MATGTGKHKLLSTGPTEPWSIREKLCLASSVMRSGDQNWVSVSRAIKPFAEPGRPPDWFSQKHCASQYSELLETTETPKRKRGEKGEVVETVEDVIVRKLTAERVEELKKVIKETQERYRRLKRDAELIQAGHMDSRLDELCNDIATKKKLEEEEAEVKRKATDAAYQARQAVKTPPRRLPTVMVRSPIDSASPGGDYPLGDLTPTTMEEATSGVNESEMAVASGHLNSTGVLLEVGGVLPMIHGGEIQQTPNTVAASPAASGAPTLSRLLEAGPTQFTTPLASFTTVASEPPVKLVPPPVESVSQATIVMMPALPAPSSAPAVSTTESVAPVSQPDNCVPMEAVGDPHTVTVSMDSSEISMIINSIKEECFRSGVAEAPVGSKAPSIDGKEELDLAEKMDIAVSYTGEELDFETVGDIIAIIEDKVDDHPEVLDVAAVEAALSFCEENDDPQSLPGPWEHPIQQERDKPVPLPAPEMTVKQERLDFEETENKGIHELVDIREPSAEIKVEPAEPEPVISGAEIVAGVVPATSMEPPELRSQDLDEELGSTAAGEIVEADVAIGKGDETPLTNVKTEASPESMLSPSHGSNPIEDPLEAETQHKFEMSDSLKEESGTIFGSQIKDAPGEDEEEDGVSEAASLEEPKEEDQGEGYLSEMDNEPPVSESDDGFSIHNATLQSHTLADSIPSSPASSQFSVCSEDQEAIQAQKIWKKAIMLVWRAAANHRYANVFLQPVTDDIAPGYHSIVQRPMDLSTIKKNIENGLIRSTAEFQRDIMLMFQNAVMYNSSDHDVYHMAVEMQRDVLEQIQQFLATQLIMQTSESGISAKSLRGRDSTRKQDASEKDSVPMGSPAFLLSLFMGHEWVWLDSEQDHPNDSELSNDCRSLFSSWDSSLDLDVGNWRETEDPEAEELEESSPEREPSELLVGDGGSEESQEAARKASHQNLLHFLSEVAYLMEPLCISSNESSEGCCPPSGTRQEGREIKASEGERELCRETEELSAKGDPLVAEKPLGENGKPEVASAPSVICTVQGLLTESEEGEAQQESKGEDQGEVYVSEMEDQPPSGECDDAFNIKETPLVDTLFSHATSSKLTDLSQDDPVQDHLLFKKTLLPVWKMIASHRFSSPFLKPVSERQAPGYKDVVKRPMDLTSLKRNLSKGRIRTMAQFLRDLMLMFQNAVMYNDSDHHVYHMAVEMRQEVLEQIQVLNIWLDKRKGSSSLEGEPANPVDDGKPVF
inactive: [1] -0.134 | crizotinib 0.044 | [9] -0.11 | [2] 0.042 | duvelisib 0.037 | gandotinib 0.113 | tozasertib 0.004 | [3] -0.012 | doramapimod 0.04 | ispinesib 0.061 | bafetinib -0.057 | [4] 0.064 | dasatinib -0.136 | [7] -0.022 | [8] -0.038 | tipifarnib -0.038

ATP1A1 (UniProt P05023)
inactive: [1] 0.032 | crizotinib 0.165 | [9] 0.028 | [2] -0.117 | duvelisib 0.029 | gandotinib -0.049 | tozasertib -0.061 | [3] -0.035 | doramapimod -0.047 | ispinesib 0.106 | bafetinib 0.018 | [4] 0.102 | nilotinib 0.062 | [5] 0.008 | dasatinib 0.07 | [6] 0.005 | [7] 0.04 | [8] 0.001 | tipifarnib -0.011 | mubritinib 0.023
